Data from PubChem BioAssay.
Inconclusive results are not listed. The list shows a part of the results. The source made the active and inactive calls. Rule as the data show it, unless noted: active = percent of DMSO control GFP below about 86%; inactive = the rest, inconclusive results apart.

Assays:
[1] = molecular target: Regulator of G-protein signaling 16 (Homo sapiens) (UniProt O15492); experiment: small molecules altering RGS protein interactions with GNAO1 – biochemical, multiplexed beads, flow cytometry, RGS4/7/8/16/19, primary screen (AID 1504); details: multiplexed bead flow cytometry, measured here: RGS16 interaction, at 10 µM;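 also: fluorescently labeled Galpha-o bound to GDP with aluminium fluoride binding biotinylated RGS beads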
[2] = molecular target: Regulator of G-protein signaling 19 (Homo sapiens) (UniProt P49795); experiment: as above; details: multiplexed bead flow cytometry, measured here: RGS19 interaction, at 10 µM
[3] = molecular target: Regulator of G-protein signaling 7 (Homo sapiens) (UniProt P49802); experiment: as above; details: multiplexed bead flow cytometry, measured here: RGS7 interaction, at 10 µM
[4] = molecular target: Regulator of G-protein signaling 8 (Homo sapiens) (UniProt P57771); experiment: as above; details: multiplexed bead flow cytometry, measured here: RGS8 interaction, at 10 µM
[5] = interference with biotin-avidin bead interaction – biochemical, flow cytometry, bead-based, counter-screen for RGS protein interaction modulators (AID 1783;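 active = inhibition above 50%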;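 also: median green fluorescence of gated singlet beads compared with DMSO control wells; 0% = DMSO wells and 100% = complete loss of bead fluorescence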); details: streptavidin beads, fluorescein-biotin binding; at 10 µM, stronger effect = higher value
[6] = molecular target: Guanine nucleotide-binding protein G(o) subunit alpha (Homo sapiens) (UniProt P09471); experiment: retest of RGS8-Galphao interaction hits – biochemical, multiplexed bead flow cytometry, single concentration, confirmation (AID 1836; in the data active = binding response below about 72% or above about 130%; inactive = in between;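 also: Galphao activated as GDP AlF4 complex before binding bead RGS8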); details: bead-based flow cytometry RGS8-Galphao binding, fluorescence; at 10 µM; actives lie on both sides
[7] = molecular target: Guanine nucleotide-binding protein G(o) subunit alpha (Homo sapiens) (UniProt P09471); experiment: retest of RGS7-Galphao interaction hits – biochemical, multiplexed bead flow cytometry, single concentration, confirmation (AID 1837; in the data active = response below about 75% or above about 130%; inactive = in between;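 also: fluorescent Galphao activated with GDP and aluminum fluoride binding bead-coupled RGS7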); details: bead-based flow cytometry RGS7-Galphao binding; at 10 µM; actives lie on both sides
[8] = molecular target: Regulator of G-protein signaling 16 (Homo sapiens) + Guanine nucleotide-binding protein G(o) subunit alpha (Homo sapiens) (UniProt O15492+P09471); experiment: RGS16 and Galphao interaction regulators – biochemical, single concentration, multiplexed bead flow cytometry, confirmation (AID 1838; in the data active = response below about 74% or above about 130%; inactive = in between;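 also: Galphao activated as the GDP aluminium fluoride complex binding bead-coupled RGS16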); details: bead-based flow cytometry, at 10 µM, actives lie on both sides
[9] = molecular target: Guanine nucleotide-binding protein G(o) subunit alpha (Homo sapiens) (UniProt P09471); experiment: RGS4 and Galphao interaction regulators – biochemical, single concentration, multiplexed bead flow cytometry, confirmation (AID 1840; in the data active = binding response below about 74% or above about 130%; inactive = in between); details: at 10 µM, actives lie on both sides
[10] = molecular target: Guanine nucleotide-binding protein G(o) subunit alpha (Homo sapiens) + Regulator of G-protein signaling 19 (Homo sapiens) (UniProt P09471+P49795); experiment: RGS19 interaction with Gαo, hit retest – biochemical, single point, multiplexed bead flow cytometry, confirmation (AID 1841; in the data active = response below about 50% or above about 160%; inactive = in between;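 also: 100% = no compound control and 0% = blank background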); details: bead-based flow cytometry RGS19-Galphao binding; at 10 µM; actives lie on both sides
[11] = rapamycin-like changes in RPL19A-GFP expression – cell-based, S. cerevisiae, multiplex flow cytometry, primary screen (AID 1862);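 also: lower values mimic rapamycin by blocking the RPL19A rise seen in DMSO cells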; details: S. cerevisiae RPL19A-GFP strain, flow cytometry fluorescence, 3 h; at 10 µM; stronger effect = lower value
[12] = TOR pathway GLN3 branch reporter MEP2-GFP changes – S. cerevisiae, multiplex flow cytometry, primary screen (AID 1867;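 active = GFP response, as percent of the DMSO control, above the screen-wide mean plus 3 SD, about 139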;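 also: median GFP channel fluorescence of barcode-gated MEP2-GFP cells measured by flow cytometry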); details: S. cerevisiae MEP2-GFP strain, 3 h, at 10 µM, stronger effect = higher value, 100% means same as DMSO wells
[13] = TOR pathway RTG branch CIT2 reporter changes – S. cerevisiae, GFP fusion, multiplex flow cytometry, primary screen (AID 1870;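 active = percent response above a set limit, the screen-wide mean plus 3 SD, cut at about 130% in these data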;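 also: barcoded CIT2-GFP strain pooled with four other GFP strains with rapamycin as positive control; median GFP fluorescence per well over plate mean of DMSO wells so 100% = DMSO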); details: S. cerevisiae CIT2-GFP expression, 3 h, at 10 µM, stronger effect = higher value
[14] = TOR pathway LAP4-GFP level changes – S. cerevisiae, multiplex flow cytometry, primary screen (AID 1873;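 active = GFP signal, as percent of the solvent control, above the screen mean plus 3 SD, about 149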); details: S. cerevisiae LAP4-GFP expression, 3 h, at 10 µM, stronger effect = higher value
[15] = yeast AGP1-GFP level changes, GLN3 branch – cell-based, multiplex flow cytometry, S. cerevisiae, primary screen (AID 1887;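 active = GFP signal above the screen-wide mean plus 3 SD, that is over about 124.5% of the solvent control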;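 also: AGP1-GFP fusion strain of S. cerevisiae within a five-strain barcoded multiplex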); details: 3 h, at 10 µM, stronger effect = higher value
[16] = hit retest on RPL19A-GFP reporter strain – cell-based, S. cerevisiae, flow cytometry, cherry picks, mother/daughter gates, confirmation (AID 2270;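 active = GFP response below 50% of the DMSO control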); details: 3 h, at 10 µM, stronger effect = lower value, 100 = same GFP as DMSO wells
[17] = yeast TOR pathway reporter LAP4-GFP change – cell-based, cherry picks, flow cytometry, mother/daughter gates, confirmation (AID 2271;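 active = GFP response above 150% of the DMSO control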;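 also: ratio of sample to DMSO plate mean so 100% equals DMSO level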); details: S. cerevisiae LAP4-GFP strain, 3 h, at 10 µM, stronger effect = higher value, 100 means same as DMSO control
[18] = TOR pathway reporter MEP2-GFP, retest of hits – S. cerevisiae, flow cytometry GFP, cherry picks, confirmation (AID 2272;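 active = GFP response above 150% of the DMSO control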;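 also: ratio of well signal to plate DMSO mean so 100% equals DMSO level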); details: S. cerevisiae MEP2-GFP strain, 3 h, at 10 µM, stronger effect = higher value
[19] = TOR pathway CIT2 reporter hit retest – S. cerevisiae, GFP fusion, cherry picks, mother/daughter gates, confirmation (AID 2274;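 active = GFP response above 150% of the DMSO level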); details: S. cerevisiae CIT2-GFP strain, flow cytometry, 3 h, at 10 µM, stronger effect = higher value
[20] = reduced mouse 2C T cell binding to pMHC/ICAM-1 vesicles – MLPCN validation set, flow cytometry, LFA-1/ICAM-1 modulator project, pilot screen (AID 2523;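 active = response below a set limit, under 55% cells CD8-positive and vesicle-bound, and CD8 cells' 90th-percentile brightness under 279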;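 as to vesicle binding response: mean PE anti-B7-1 fluorescence of CD8+ cells relative to row control; 100% = QL9-loaded vesicles with DMSO vehicle in the same plate row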); details: 2C mouse CD8+ T cells, at 7 µM, stronger effect = lower value; double positive events: measured here: CD8+/vesicle+ event percentage
[21] = measured here: daughter cell gate
[22] = measured here: mother cell gate
[23] = measured here: daughter cell gate response
[24] = measured here: mother cell gate response

Guanine nucleotide-binding protein G(o) subunit alpha (Homo sapiens), sequence (P09471 whole entry, looked up): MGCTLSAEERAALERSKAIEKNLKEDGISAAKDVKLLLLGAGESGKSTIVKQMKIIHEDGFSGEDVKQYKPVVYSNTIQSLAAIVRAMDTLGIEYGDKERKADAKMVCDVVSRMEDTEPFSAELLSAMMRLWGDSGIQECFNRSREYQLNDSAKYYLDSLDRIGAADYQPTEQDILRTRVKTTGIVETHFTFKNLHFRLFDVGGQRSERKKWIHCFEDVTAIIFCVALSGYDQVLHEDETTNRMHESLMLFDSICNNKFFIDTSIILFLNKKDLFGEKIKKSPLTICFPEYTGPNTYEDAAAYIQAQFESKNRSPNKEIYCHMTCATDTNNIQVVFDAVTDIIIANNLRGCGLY
Guanine nucleotide-binding protein G(o) subunit alpha (Homo sapiens) + Regulator of G-protein signaling 19 (Homo sapiens), sequence (P09471 whole entry, looked up): as above
Guanine nucleotide-binding protein G(o) subunit alpha (Homo sapiens) + Regulator of G-protein signaling 19 (Homo sapiens), sequence (P49795 whole entry, looked up): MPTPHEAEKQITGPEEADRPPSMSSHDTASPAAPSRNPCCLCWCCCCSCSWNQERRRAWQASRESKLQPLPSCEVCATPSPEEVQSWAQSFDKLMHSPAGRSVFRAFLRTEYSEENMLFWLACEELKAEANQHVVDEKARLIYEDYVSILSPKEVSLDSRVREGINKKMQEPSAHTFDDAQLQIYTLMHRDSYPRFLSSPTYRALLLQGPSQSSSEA
Regulator of G-protein signaling 16 (Homo sapiens) + Guanine nucleotide-binding protein G(o) subunit alpha (Homo sapiens), sequence (O15492 whole entry, looked up): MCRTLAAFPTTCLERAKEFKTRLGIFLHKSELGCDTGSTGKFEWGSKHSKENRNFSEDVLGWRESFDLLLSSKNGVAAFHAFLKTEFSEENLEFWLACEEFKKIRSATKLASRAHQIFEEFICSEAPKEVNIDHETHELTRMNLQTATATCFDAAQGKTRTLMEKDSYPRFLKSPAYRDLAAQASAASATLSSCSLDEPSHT
Regulator of G-protein signaling 16 (Homo sapiens) + Guanine nucleotide-binding protein G(o) subunit alpha (Homo sapiens), sequence (P09471 whole entry, looked up): as the sequence (P09471 whole entry, looked up) above

Structure (SMILES): CCCn1c(C)cc(C(=O)COC(=O)c2c(C)nn(-c3ccccc3)c2C)c1C
- RGS16–Galpha-o binding response [1]: -33.9%
- RGS19–Galpha-o binding response [2]: 99.6%
- RGS7–Galpha-o binding response [3]: 81.9%
- RGS8–Galpha-o binding response [4]: 83.8%
- inhibition [5]: 1.1% (inactive)
- binding response (% of control) [6]: 105% (inactive)
- response (percent of control binding) [7]: 104% (inactive)
- response (% of control binding) [8]: 103% (inactive)
- binding response (% of control) [9]: 104% (inactive)
- response (percent of control binding) [10]: 110% (inactive)

Structure (SMILES): Cc1ccc(OCCCCn2ccnc2C)c(C)c1
- percent of DMSO control GFP [11]: 97.3% (inactive)
- GFP response vs DMSO [12]: 99.6% (inactive)
- percent response of DMSO control [13]: 95.7% (inactive)
- GFP response vs DMSO [14]: 103% (inactive)
- GFP response, % of DMSO [15]: 110% (inactive)
- GFP response vs DMSO [16]: 99.6% (inactive)
- GFP response vs DMSO [16, 21]: 99.4%
- GFP response vs DMSO [16, 22]: 101%
- GFP response relative to DMSO [17]: 99.8% (inactive)
- GFP response relative to DMSO [17, 23]: 99.7%
- GFP response relative to DMSO [17, 24]: 100%
- GFP response vs DMSO [18]: 112% (inactive)
- GFP response, % of DMSO [19]: 98.4% (inactive)
- GFP response, % of DMSO [19, 21]: 100%
- GFP response, % of DMSO [19, 22]: 97.7%
- double positive events [20]: 59.6%
- vesicle binding response [20]: 179% (inactive)

Structure (SMILES): C[C@]12CC[C@@H]3c4ccc(O)cc4C(=O)C[C@H]3[C@@H]1CC[C@@H]2O
- percent of DMSO control GFP [11]: 98.3% (inactive)
- GFP response vs DMSO [12]: 148% (active)
- percent response of DMSO control [13]: 116% (inactive)
- GFP response vs DMSO [14]: 88% (inactive)
- GFP response, % of DMSO [15]: 97.5% (inactive)
- GFP response vs DMSO [16]: 97.4% (inactive)
- GFP response vs DMSO [16, 21]: 95.6%
- GFP response vs DMSO [16, 22]: 98.5%
- GFP response relative to DMSO [17]: 90.2% (inactive)
- GFP response relative to DMSO [17, 23]: 95.6%
- GFP response relative to DMSO [17, 24]: 92.1%
- GFP response vs DMSO [18]: 95.7% (inactive)
- GFP response, % of DMSO [19]: 111% (inactive)
- GFP response, % of DMSO [19, 21]: 108%
- GFP response, % of DMSO [19, 22]: 113%
- double positive events [20]: 39.3%
- vesicle binding response [20]: 60.7% (active)
